Results on 31 compounds are retold here after PubChem BioAssay AID624046 (National Center for Advancing Translational Sciences (NCATS), 2012).

Results filed as inconclusive are left out. Values without a mark were called inactive. Activity calls are given as the source filed them. Calls follow the shape of the dose curve; as a rule, active = well fitted inhibition curve with a large enough effect; inconclusive = small, poorly fitted or top-dose-only effect; inactive = flat fitted curve, though single readings scatter.

Dual specificity tyrosine-phosphorylation-regulated kinase 1B (Homo sapiens), sequence (Q9Y463 whole entry, looked up, canonical isoform): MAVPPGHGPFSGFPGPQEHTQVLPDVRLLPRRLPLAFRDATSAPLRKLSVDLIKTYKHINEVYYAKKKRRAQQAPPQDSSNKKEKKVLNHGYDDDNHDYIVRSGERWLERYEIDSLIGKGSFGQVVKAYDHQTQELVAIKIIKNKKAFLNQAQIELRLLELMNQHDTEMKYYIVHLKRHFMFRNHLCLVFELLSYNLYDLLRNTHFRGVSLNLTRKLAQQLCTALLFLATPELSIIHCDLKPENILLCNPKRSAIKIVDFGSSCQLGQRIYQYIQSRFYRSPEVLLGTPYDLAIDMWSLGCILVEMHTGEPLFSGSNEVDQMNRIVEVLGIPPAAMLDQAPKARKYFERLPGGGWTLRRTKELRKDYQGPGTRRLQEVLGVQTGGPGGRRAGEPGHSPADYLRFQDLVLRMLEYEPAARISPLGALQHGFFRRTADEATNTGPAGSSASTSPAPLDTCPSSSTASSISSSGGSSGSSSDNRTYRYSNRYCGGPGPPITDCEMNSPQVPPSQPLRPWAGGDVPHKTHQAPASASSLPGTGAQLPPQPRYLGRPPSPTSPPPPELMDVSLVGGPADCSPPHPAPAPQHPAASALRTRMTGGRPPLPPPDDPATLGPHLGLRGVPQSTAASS

The target in the assay is Dual specificity tyrosine-phosphorylation-regulated kinase 1B (Homo sapiens) (UniProt Q9Y463). As to the kind of experiment: Reaction Biology data for inhibitors of DYRK1B: Probe SAR. The settings on record: Reaction Biology DYRK1B kinase assay, 10 uM ATP; series mostly up to 10 µM; activity change, negative = inhibition: at the top concentration. The text has this:
Alternative splicing of pre-mRNAs plays a major role in the regulation of eukaryotic gene expression. Alternative splicing is now thought to be one of the primary reasons for the complexity of higher organisms leading to an average of three protein isoforms per gene. Aberrant splicing can lead to a number of diseases and is known to play a role in rare genetic diseases such as progeria syndrome. Hutchinson-Gilford Progeria Syndrome (HGPS) is a pediatric premature aging disease caused by a spontaneous mutation in the lamin A/C (LMNA) gene due to a single point mutation in the lamin A gene effecting 1 in 4 million people. To identify both specific splicing modulators of the lamin A gene as well as general splicing modulators, a cell-based HTS assay was developed using a minigene reporter system (AIDs, 1459 & 1487). […] This AID summarizes the characterization of lead compounds in Dyrk1b. NIH Molecular Libraries Probe Production Centers Network [MLPCN] NIH Chemical Genomics Center [NCGC] MLPCN Grant: MH084827 Assay Submitter (PI): Tom Misteli
Compound IC50s were determined at Reaction Biology (http://www.reactionbiology.com) with ten concentration points starting at 10 uM in the assay using a 3-fold dilution series. The control compound staurosporine was also tested in the 10-dose IC50 mode with the same 3-fold serial dilution, again starting at 10 uM. All kinase reactions were performed using 10 uM ATP in the assay. 100% activity was taken from kinase reactions with DMSO alone (the vehicle used for compound stock solutions).
With `COc1ccc(-c2ccnc(NCc3ccc(Cl)cc3)n2)cc1`, the Potency was 871 nM (active). Take `O=[N+]([O-])c1cc(Nc2nccc(-c3ccc4c(c3)OCO4)n2)cc(C(F)(F)F)c1`: the Potency is 27 nM (active). On to `COc1ccc(-c2ccnc(NCc3ccc(Cl)c(Cl)c3)n2)cc1OC`, for which the “activity change, negative = inhibition” value is -27.3%. For `Clc1ccc(CNc2nccc(-c3ccc4[nH]ncc4c3)n2)cc1Cl`, the Potency was 125 nM (active). Regarding `COc1cccc(-c2ccnc(NCc3ccc(Cl)c(Cl)c3)n2)c1`, the “activity change, negative = inhibition” value was -45.4%. As to `c1cncc(CNc2nccc(-c3ccc4[nH]ncc4c3)n2)c1`, the Potency is 92.9 nM (active). On the same count and under the same terms, to `Clc1ccc(CNc2ccnc(-c3ccc4[nH]ncc4c3)n2)cc1Cl` belongs 514 nM (active); to `FC(F)(F)c1cccc(Nc2nccc(-c3ccc4c(c3)OCO4)n2)c1`, 18.1 nM (active). Same read-out and setting: in the case of `COc1ccc(-c2ccnc(NCc3ccc(Cl)c(Cl)c3)n2)cc1` it was 411 nM (active). Still for that read-out and setting: in the case of `Cc1c(-c2ccnc(NCc3cccnc3)n2)sc(=O)n1C` it was 31.1 nM (active); in that of `c1cncc(CNc2ccnc(-c3ccc4cn[nH]c4c3)n2)c1`, 829 nM (active); in that of `Cc1c(-c2ccnc(NCc3ccc(Cl)cc3)n2)sc(=O)n1C`, 51.6 nM (active). Regarding `Clc1cc(Cl)cc(CNc2ncncc2-c2ccc3c(c2)OCO3)c1`, the Potency is 1160 nM (active). The same measure, in the same setting: to `Clc1cc(Cl)cc(CNc2nccc(-c3ccc4c(c3)OCO4)n2)c1` belongs 7.1 nM (active). Regarding `Clc1ccc(CNc2ncncc2-c2ccc3c(c2)OCO3)cc1Cl`, the “activity change, negative = inhibition” value is -48.5%.

In the case of `c1cc(-c2ccc3c(c2)OCO3)nc(Nc2ccc3c(c2)OCO3)n1`, the Potency is 41.9 nM (active). Same read-out and setting: to `COc1cccc(-c2ccnc(NCc3ccc(Cl)cc3)n2)c1` belongs 6780 nM (active); to `Brc1ccc(CNc2nccc(-c3ccc4c(c3)OCO4)n2)cc1Br`, 112 nM (active). For `FC(F)(F)c1cc(Br)cc(Nc2nccc(-c3ccc4c(c3)OCO4)n2)c1`, the Potency is 137 nM (active).

Take `Cc1nc(CNc2ncnc3ccc(-c4ccc5c(c4)OCO5)cc23)cs1`: the Potency was 176 nM (active). For `Clc1ccc(CNc2nccc(-c3ccc4cn[nH]c4c3)n2)cc1Cl`, the Potency is 599 nM (active). The same measure, in the same setting: to `Clc1ccc(CNc2nccc(-c3ccc4c(c3)OCO4)n2)cc1Cl` belongs 37.8 nM (active); to `Cc1nc(CN(C)c2ncnc3ccc(-c4ccc5c(c4)OCO5)cc23)cs1`, 16.4 nM (active). Consider `c1cncc(CNc2ncncc2-c2ccc3c(c2)OCO3)c1`, for which the “activity change, negative = inhibition” value is -43.5%. Turning to `Clc1ccc(CNc2nccc(-c3ccc4c(c3)OCCO4)n2)cc1Cl`, the Potency was 54.8 nM (active). The same measure, in the same setting: in the case of `Brc1cc(Br)cc(CNc2nccc(-c3ccc4c(c3)OCO4)n2)c1` it was 18.2 nM (active); in that of `c1nc(NCC2CCCO2)c2cc(-c3ccc4c(c3)OCO4)ccc2n1` (stereo unspecified), 141 nM (active); in that of `Clc1ccc(Nc2nccc(-c3ccc4c(c3)OCO4)n2)cc1`, 884 nM (active). Same read-out and setting: in the case of `c1cncc(CNc2ccnc(-c3ccc4[nH]ncc4c3)n2)c1` it was 178 nM (active); in that of `c1cncc(CNc2nccc(-c3ccc4c(c3)OCO4)n2)c1`, 12 nM (active); in that of `Cc1nc(CN(C)c2ncnc3ccc(-c4ccc5[nH]ncc5c4)cc23)cs1`, 89.5 nM (active).
